Measurements reported in PubChem BioAssay AID485288 (Southern Research Specialized Biocontainment Screening …, 2010).
Results with a measured potency or affinity are listed apart. The source made the active and inactive calls. No rule for the calls is given here.

Biological target: Large T antigen (Simian virus 40) (UniProt P03070)
Assay: inhibition of TAg ATP hydrolysis – biochemical, ADP-Hunter detection, purified TAg, synthesized compounds, set 3, SAR follow-up (AID 485288)

Large T antigen (Simian virus 40), sequence (P03070 whole entry, looked up): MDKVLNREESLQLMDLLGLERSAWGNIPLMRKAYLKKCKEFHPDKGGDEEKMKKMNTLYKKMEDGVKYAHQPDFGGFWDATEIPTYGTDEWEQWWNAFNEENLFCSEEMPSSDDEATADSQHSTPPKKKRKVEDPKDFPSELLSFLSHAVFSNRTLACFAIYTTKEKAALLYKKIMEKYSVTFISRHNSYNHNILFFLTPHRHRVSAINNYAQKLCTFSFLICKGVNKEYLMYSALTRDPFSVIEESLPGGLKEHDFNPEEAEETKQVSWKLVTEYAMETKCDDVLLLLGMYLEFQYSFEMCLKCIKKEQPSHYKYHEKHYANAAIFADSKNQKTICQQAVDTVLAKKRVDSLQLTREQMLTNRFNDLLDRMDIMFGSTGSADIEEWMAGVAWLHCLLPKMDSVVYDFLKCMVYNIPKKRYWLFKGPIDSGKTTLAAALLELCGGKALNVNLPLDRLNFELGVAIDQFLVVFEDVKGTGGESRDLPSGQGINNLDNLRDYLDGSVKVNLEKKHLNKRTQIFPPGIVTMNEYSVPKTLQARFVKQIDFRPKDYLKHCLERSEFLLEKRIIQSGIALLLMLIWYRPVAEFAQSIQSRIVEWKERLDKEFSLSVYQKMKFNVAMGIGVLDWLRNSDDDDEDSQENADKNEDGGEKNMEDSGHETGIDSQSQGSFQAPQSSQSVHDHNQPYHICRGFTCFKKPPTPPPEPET

SMILES	outcome
CC(C)(c1ccccc1)c1ccc(O)cc1	inactive
Cc1cc(C(C)(C)c2ccc(O)c(C)c2)ccc1O	inactive
